Measured values: PubChem BioAssay

Assays:
PEG-3 [1] = biological target: PEG-3 (UniProt Q6IN02); assay: Peg3 promoter luciferase inhibitors, potency, dose response, cell-based, HeLa, CREF/GAPDH counter-screen panel (AID 624167); conditions: CREF/GAPDH counter-screens; HeLa PEG-Prom luciferase reporter, overnight, run 1, dose range 1, at 100 µM (top of the series) unless noted
PEG-3 [2] = biological target: PEG-3 (UniProt Q6IN02); assay: as above; conditions: CREF/GAPDH counter-screens; HeLa PEG-Prom luciferase reporter, overnight, run 2, dose range 1, at 100 µM (top of the series) unless noted

PEG-3, sequence (Q6IN02 whole entry, looked up): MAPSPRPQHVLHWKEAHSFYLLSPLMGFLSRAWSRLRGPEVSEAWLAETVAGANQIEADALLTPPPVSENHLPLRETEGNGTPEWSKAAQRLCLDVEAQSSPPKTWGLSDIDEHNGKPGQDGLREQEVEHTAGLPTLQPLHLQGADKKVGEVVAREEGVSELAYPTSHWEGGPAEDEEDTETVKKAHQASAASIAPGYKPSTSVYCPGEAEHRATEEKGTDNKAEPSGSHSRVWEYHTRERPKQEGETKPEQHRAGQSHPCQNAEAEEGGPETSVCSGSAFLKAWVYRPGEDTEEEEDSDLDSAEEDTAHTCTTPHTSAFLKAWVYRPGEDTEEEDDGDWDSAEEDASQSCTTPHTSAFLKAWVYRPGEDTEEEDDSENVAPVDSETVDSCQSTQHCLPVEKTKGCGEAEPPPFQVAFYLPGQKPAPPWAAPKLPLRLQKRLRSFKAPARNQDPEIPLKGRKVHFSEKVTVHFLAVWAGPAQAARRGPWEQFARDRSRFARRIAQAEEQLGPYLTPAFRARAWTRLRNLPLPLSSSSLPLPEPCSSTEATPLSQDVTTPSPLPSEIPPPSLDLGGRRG

| SMILES | inhibition (PEG-3 [1]) [%] | inhibition (PEG-3 [2]) [%] |
| --- | --- | --- |
| O=C(Cc1csc(Nc2nc(=S)[nH]c3ccccc23)n1)NCc1ccccc1Cl | -6.11 | -45.6 |
| C/C(=N\N=C(N)N)c1ccc(Cl)c(Cl)c1 | 102 | 101 |
| O=C(Nc1ccccc1N1CCOCC1)c1cc(-c2ccncc2)nc2ccccc12 | 93.7 | 88 |
| COc1ccc(N(Cc2cc3cc(OC)ccc3[nH]c2=O)S(=O)(=O)c2ccc(NC(C)=O)cc2)cc1 | 89.7 | 89.7 |
| CC(C)n1nc(C(=O)Oc2cc(Cl)ccc2Cl)c2ccccc2c1=O | 98.6 | 97.5 |
| O=C(c1ccoc1)N1CCN(c2cc(-c3ccccc3)nc3cc(-c4ccccc4)nn23)CC1 | 58.2 | 66 |
| NCCc1c(-c2ccccc2)n(-c2ccccc2)c2ccccc12 | 97.5 | 102 |
| CCN(CC)CCN1CCN(c2cncc(-c3ccc4ccccc4c3)n2)CC1 | 98.9 | 102 |
| Cc1nn(-c2ccccc2Cl)c(Cl)c1/C=N/Nc1nc2ccccc2s1 | 57.6 | 47.3 |
| CCCCCCCCNCCS(=O)(=O)NCc1ccc(OC)cc1 | 98.9 | 95.7 |
| COCC(C)n1c(C)cc(C(=O)COC(=O)c2cccn2C)c1C (stereo unspecified) | 75.2 | 83.3 |
| CC(=O)c1c(NCCc2ccccc2)nc(=S)n(-c2ccccc2)c1C | 99.6 | 99 |
| CCOC(=O)C1CCN(c2cc3c(cc2NC(=O)c2ccccc2OCC)n(C)c(=O)n3C)CC1 | 101 | 101 |
| CN(CC(=O)Nc1ccc(Cl)c(C(F)(F)F)c1)C(=O)c1cc(-c2ccncc2)nc2ccccc12 | 102 | 98.9 |
| CCOC(=O)C1=C(COCCN)NC(C)=C(C(=O)OC)C1c1ccccc1Cl (stereo unspecified) | 98.7 | 100 |
| COc1ccc(C)cc1Nc1n[n+](-c2ccccc2)c(-c2ccc(N(C)C)cc2)s1 | 97.2 | 100 |
| c1ccc(CN=C(NCc2ccccc2)NCc2ccccc2)cc1 | 99.7 | 102 |
| Cc1ccc(C(=O)N/C(=C\c2ccc(-c3cccc([N+](=O)[O-])c3)o2)C(=O)NCCCN(C)C)cc1 | 102 | 98.8 |
| CC(C)CC(N)c1csc(Nc2ccc(C(=O)c3ccccc3)cc2)n1 (stereo unspecified) | 102 | 101 |
| NC(c1csc(Nc2nccc(C(F)(F)F)n2)n1)C1CCCCC1 (stereo unspecified) | 98.2 | 99.1 |
| CCOc1cc(CNCCCN2CCOCC2)ccc1OCC(=O)Nc1cccc2ccccc12 | 100 | 101 |
| CCCCCCCNC(=O)C1(CC2CC(c3ccccc3)=NO2)CCNCC1 (stereo unspecified) | 97.9 | 98.7 |

| SMILES | inhibition (PEG-3 [1]) [%] | inhibition (PEG-3 [2]) [%] |
| --- | --- | --- |
| CC(NS(=O)(=O)OCC(Cl)(Cl)Cl)c1ccc(C(C)(C)C)cc1 (stereo unspecified) | 101 | 97.9 |
| CC(=O)NC(c1ccc(C)cc1)c1cc(Cl)c2cccnc2c1O (stereo unspecified) | 88.1 | 89.7 |
| O=C(Nc1ccc2oc(-c3ccncc3)nc2c1)c1ccc([N+](=O)[O-])o1 | 99 | 101 |
| OCCN1CCN(C2CCC(c3ccc(F)cc3)c3ccc(F)cc32)CC1 (stereo unspecified) | 102 | 101 |
| CCCc1nc(SCC(=O)N2CCCc3ccccc32)c2c(=O)n(C)c(=O)n(C)c2n1 | 99.2 | 96.2 |
| COc1ccc2c(c1)[nH]c1c(=O)n(/N=C/C3C(C)C=C(C)CC3C)c(=O)[nH]c12 (stereo unspecified) | -108 | -83.6 |
| CCCCNc1nc(=S)n(-c2ccccc2)c(C)c1C(C)=O | 98 | 98.8 |
| COC(=O)c1ccc(Nc2cc(C)nc3ccc(C)cc23)cc1 | 98.7 | 100 |
| Cc1ccc2nc(N(CCCN(C)C)C(=O)c3ccc4c(c3)CCCC4)sc2c1 | 99.5 | 101 |
| Cc1ccc2cccc(OCC(=O)Nc3cccc(S(=O)(=O)N4CCCC4)c3)c2n1 | 94.5 | 97.2 |
| COc1ccccc1CCNC(=O)C1CCN(c2nnc(C)c3c(C)n(-c4ccc(C)cc4)nc23)CC1 | 99 | 97.3 |
| O=C(NC1CCCCC1)Sc1ccc(Cl)cc1 | 102 | 101 |
| NC(N)=N/N=C/c1cccc(Cl)c1Cl | 97.9 | 99.4 |
| O=C(Nc1ccc(-c2cn3ccsc3n2)cc1)c1ccc(F)c(S(=O)(=O)N2CCOCC2)c1 | 0.918 | -62.2 |
| Cc1nn(-c2ccccc2)c2c1C(c1ccc([N+](=O)[O-])cc1)N1C(=N2)C(=O)Nc2ccccc21 (stereo unspecified) | 10.2 | 2.44 |
| N=c1n(CCN2CCCC2)c2ccccc2n1CC(O)c1ccc(Cl)c(Cl)c1 (stereo unspecified) | 99.3 | 101 |
| CC(=O)c1cccc(-c2csc3ncnc(Sc4nnnn4C)c23)c1 | 99.4 | 100 |
| COc1ccc(-c2cc(-c3ccc(F)cc3)nc(N3CCN(C)CC3)n2)cc1 | 25.8 | 101 |
| Cc1ccc(S(=O)(=O)N(C)C)cc1NC(=O)c1cncc(Br)c1 | 82.4 | 83.7 |
| c1ccc(-c2cc(-c3nc4ccccc4[nH]3)c3ccccc3n2)cc1 | 86.8 | 88.6 |
| CNCC[C@H](Oc1cccc2ccccc12)c1cccs1 | 102 | 98.8 |
| CCCCCCSc1cc(-c2nc3ccc(C)cn3c2NCCCC)ccc1OC | 98.7 | 101 |

| SMILES | inhibition (PEG-3 [1]) [%] | inhibition (PEG-3 [2]) [%] |
| --- | --- | --- |
| Oc1ccc(C23CCCC2C2(CCCC2)c2ccc(O)cc2O3)c(O)c1 (stereo unspecified) | 99.4 | 95.5 |
| O=S(=O)(CC(CN1CCCCC1)N1CCCCC1)c1ccccc1 (stereo unspecified) | 102 | 102 |
| Cc1ccc(Cn2c(=N)n(CC(=O)c3ccccc3)c3ccccc32)cc1 | 101 | 102 |
| CCCN(CC(=O)Nc1cc(Cl)cc(Cl)c1)CC(=O)Nc1ccc(F)c(F)c1F | 101 | 99 |
| O=S(=O)(Nc1cccc2ncccc12)c1cccs1 | 94.5 | 96.5 |
| COc1cccc(NC(=O)CN(C)C(=O)c2cc(-c3ccc(F)cc3)nc3ccccc23)c1 | 102 | 99.1 |
| CCCc1nc2oc3c(NCCCN(C)C)ncnc3c2c2c1CCCC2 | 102 | 101 |
| COc1ccc(-n2ncc3c(N(C)C4CCCCC4)ncnc32)cc1 | 96.6 | 89.4 |
| CC(C)CC(N)c1csc(NC(=O)Nc2ccccc2C(C)(C)C)n1 (stereo unspecified) | 102 | 101 |
| Cc1cc(-n2c(SCC(=O)Nc3ccc(F)c(F)c3)nc3n[nH]c(C)c3c2=N)ccc1Cl | 100 | 95.3 |
| Cc1c(C#N)c(N)nc2c3c(sc12)NC(=O)CC3c1ccc(Cl)cc1 (stereo unspecified) | 98.7 | 100 |
| CCCCCCC=C1CCC(CN2CCCC2)C1=O (stereo unspecified) | 98.4 | 101 |
| NCCCNc1nc(N)c([N+](=O)[O-])c(NC2CCCCC2)n1 | 96 | 102 |
| COc1ccc(-c2cc(C(=O)N(C)Cc3ccccc3F)c3ccccc3n2)cc1OC | 97.1 | 94.9 |
| COc1ccc(OC)c(-c2cc(C(=O)N3CCN(c4ncccn4)CC3)c3ccccc3n2)c1 | 54.9 | 59.3 |
| CNCC[C@@H](Oc1ccc(C(F)(F)F)cc1)c1ccccc1 | 98.7 | 100 |
| CCCCCCCCCC[N+](C)(C)CC/C=C1/c2ccccc2Sc2ccc(Cl)cc21 | 99.8 | 101 |
| Cc1cc(Br)ccc1NC(=O)CN1C(=O)C2C3CC(c4ccccc4)C(C3)C2C1=O (stereo unspecified) | 99.9 | 92.1 |
| CCOc1cccc2sc(N(CCCN(C)C)C(=O)c3ccc(S(=O)(=O)N(CC)Cc4ccccc4)cc3)nc12 | 102 | 101 |
| O=C(CN1CCN(Cc2ccccc2Cl)CC1)N=Nc1c(O)[nH]c2ccccc12 | 94.2 | 90.4 |
| COc1ccc2c(c1OC)C(=O)N1c3ccccc3C(=O)N(c3ccccc3F)C21 (stereo unspecified) | 62.8 | 68.7 |
| COc1ccc2sc3cccc(NCCN(C)C)c3c(=O)c2c1 | 98 | 99.2 |

| SMILES | inhibition (PEG-3 [1]) [%] | inhibition (PEG-3 [2]) [%] |
| --- | --- | --- |
| Cc1ccc(CC2(OCCN(C)C)CCC(C(C)(C)C)CC2)cc1 (stereo unspecified) | 99.6 | 97.3 |
| CC1(C)CC(NC(=O)c2sc3cc(Cl)ccc3c2Cl)CC(C)(C)N1 | 99.4 | 101 |
| CCc1cccc(CC)c1NC(=S)NCCc1c(C)[nH]c2ccc(C)cc12 | 89.5 | 83.9 |
| Cc1cc(C)nc(NC(=O)c2c(F)c(F)c(F)c(C(=O)Nc3cc(C)cc(C)n3)c2F)c1 | 96.5 | 98.3 |
| C[C@@H](C(=O)Nc1ccc2c(c1)OCCO2)n1c(=O)[nH]c2ccccc2c1=O | 53.8 | 39.3 |
| Oc1[nH]c2ccc(Br)cc2c1N=NC(=S)Nc1ccc(F)cc1 | 89.9 | 100 |
| CCCCN(C)CCNC(=O)c1cc(-c2cccnc2)nc2ccc(S(=O)(=O)N3CCC(C)CC3)cc12 | 100 | 96.1 |
| O=C(c1ccccc1)N(C(=O)c1ccccc1)c1ncnc2c1C(c1ccccc1)c1c(ccc3ccccc13)O2 (stereo unspecified) | 52.7 | 28.4 |
| CCCCCCOc1ccc(/C(C)=N/NC2=NCCN2)cc1 | 101 | 101 |
| Cc1ccc(NCCN(C)C)c2c(=O)c3cc(O)ccc3sc12 | 97.5 | 102 |
| CCCCCCCn1c(=N)n(CC(O)c2ccco2)c2ccccc21 (stereo unspecified) | 101 | 99.1 |
| CC1(C)C(=O)C=CC(=O)C(C)(C)C(=O)C=CC(=O)C(C)(C)C2=CC=C(O2)C(C)(C)C(=O)C=CC1=O | 102 | 98.9 |
| Cc1ccc2[nH]c(=O)c(C3C(C#N)=C(N)Oc4c3ccc3cccnc43)cc2c1 (stereo unspecified) | 99.2 | 98.6 |
| CN1CCC(N(C)C(=O)/C=C/c2cn(-c3ccccc3)nc2-c2cccs2)CC1 | 102 | 102 |
| Fc1ccc([C@@H]2CCNC[C@H]2COc2ccc3c(c2)OCO3)cc1 | 102 | 101 |
| O=c1c2c3c(sc2nc(N2CCNCC2)n1CCc1ccccc1)CCCCC3 | 102 | 101 |
| COc1ccc(C2NCCc3c2[nH]c2ccccc32)cc1COc1ccc(F)cc1 (stereo unspecified) | 98.9 | 101 |
| Cc1cccc(NC(=O)CSc2nc3ccccc3c3nc(CCc4c(C)n[nH]c4C)nn23)c1 | 97.9 | 95.8 |
| COC(=O)c1cn(NC(=O)c2cc([N+](=O)[O-])ccc2F)c(=O)c2ccccc12 | 95.3 | 94 |
| c1ccc(CCNc2nc(-c3ccncc3)nc3ccccc23)cc1 | 52.1 | 47.8 |
| CN(C)C(=O)c1cccc(-c2cnc3c(NC=O)cc(-c4cccc(C(F)(F)F)c4)cn23)c1 | 89.1 | 93.6 |
| Cc1cc(C)c(CN2CCN(CCCn3cnc(C(=O)Nc4ccc(C)c(C)c4)n3)CC2)c(C)c1 | 102 | 101 |
